The record followed here is paper PMC7862700, “An all-to-all approach to the identification of sequence-specific readers for epigenetic DNA modifications on cytosine”.

What all share (assay): DAPPL (digital affinity profiling via proximity ligation, sequencing); 10 mM Tris-HCl pH 7.5, 50 mM NaCl, 1 mM DTT, 4% glycerol, room temperature, 30 min; GST-TFs on glutathione beads, 16-mer random dsDNA library, 0.1% formaldehyde crosslink after washing; high values mean tight binding
The target in one assay is T1, FEV (Homo sapiens, UniProt Q99581 1-238).
T1 sequence: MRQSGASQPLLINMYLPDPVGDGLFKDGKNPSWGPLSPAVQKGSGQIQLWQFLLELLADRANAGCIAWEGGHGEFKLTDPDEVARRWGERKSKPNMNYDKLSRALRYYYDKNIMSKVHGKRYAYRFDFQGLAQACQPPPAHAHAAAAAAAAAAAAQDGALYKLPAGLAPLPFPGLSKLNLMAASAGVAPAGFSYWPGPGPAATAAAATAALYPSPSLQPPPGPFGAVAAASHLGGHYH
Particulars: protein: recombinant; tags: N-terminal GST; dsDNA, one strand shown. A digest of the protocol:
(§1)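 Human transcription factors carrying a GST fusion were produced in yeast, bound to glutathione beads, tagged with DNA barcodes and pooled together with a tag-only sample. Each pool was held with 200 nmole of a random double-stranded 16-mer DNA library in Tris/NaCl/DTT/glycerol buffer for 30 min at room temperature, then washed, crosslinked in 0.1% formaldehyde, proximity-ligated with BsaI/T4 ligase (1 h, 37 °C), PCR-amplified and sequenced on an Illumina NextSeq500. Binding signal is the read frequency of each hexamer for a given factor divided by its frequency in the tag-only sample.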

Another assay deals with ETV5 (Homo sapiens, UniProt P41161 1-510). Particulars: protein: recombinant; tags: N-terminal GST; dsDNA, one strand shown. An outline of the steps:
as §1

Another assay deals with HSF1 (Homo sapiens, UniProt Q00613 1-529). Particulars: protein: recombinant; tags: N-terminal GST; chain copies: 3; dsDNA, one strand shown. An outline of the steps:
as §1

The target of the next assay is T2, SPIC (Homo sapiens, UniProt Q8N5J4 1-248).
T2 sequence: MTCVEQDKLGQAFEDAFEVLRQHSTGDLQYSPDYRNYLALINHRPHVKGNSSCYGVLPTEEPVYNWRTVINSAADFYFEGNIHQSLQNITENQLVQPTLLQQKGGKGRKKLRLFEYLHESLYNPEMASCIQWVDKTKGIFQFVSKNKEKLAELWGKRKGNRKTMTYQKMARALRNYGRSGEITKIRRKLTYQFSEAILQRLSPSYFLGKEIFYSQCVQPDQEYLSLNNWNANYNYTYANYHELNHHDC
Particulars: protein: recombinant; tags: N-terminal GST; dsDNA, one strand shown. An outline of the steps:
as §1

For another assay, the target named is ELF4 (Homo sapiens, UniProt Q99607 1-663). To be noted: protein: recombinant; tags: N-terminal GST; dsDNA, one strand shown. A digest of the protocol:
as §1

The next assay concerns the target T3, ELK4 (Homo sapiens, UniProt P28324-2 1-405).
T3 sequence: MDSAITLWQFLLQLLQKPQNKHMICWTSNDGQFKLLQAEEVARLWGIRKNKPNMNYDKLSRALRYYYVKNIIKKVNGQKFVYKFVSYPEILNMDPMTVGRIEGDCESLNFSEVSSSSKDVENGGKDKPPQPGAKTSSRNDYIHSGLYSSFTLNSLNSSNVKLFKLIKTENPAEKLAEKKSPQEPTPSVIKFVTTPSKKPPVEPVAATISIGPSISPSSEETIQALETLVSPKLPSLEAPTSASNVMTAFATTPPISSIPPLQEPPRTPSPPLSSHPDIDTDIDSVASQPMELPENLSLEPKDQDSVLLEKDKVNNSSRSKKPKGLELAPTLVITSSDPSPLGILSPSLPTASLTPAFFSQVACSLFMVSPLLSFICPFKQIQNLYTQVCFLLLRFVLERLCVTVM
To be noted: protein: recombinant; tags: N-terminal GST; dsDNA, one strand shown. A digest of the protocol:
as §1

The next assay concerns the target T4, ETV2 (Homo sapiens, UniProt O00321 1-342).
T4 sequence: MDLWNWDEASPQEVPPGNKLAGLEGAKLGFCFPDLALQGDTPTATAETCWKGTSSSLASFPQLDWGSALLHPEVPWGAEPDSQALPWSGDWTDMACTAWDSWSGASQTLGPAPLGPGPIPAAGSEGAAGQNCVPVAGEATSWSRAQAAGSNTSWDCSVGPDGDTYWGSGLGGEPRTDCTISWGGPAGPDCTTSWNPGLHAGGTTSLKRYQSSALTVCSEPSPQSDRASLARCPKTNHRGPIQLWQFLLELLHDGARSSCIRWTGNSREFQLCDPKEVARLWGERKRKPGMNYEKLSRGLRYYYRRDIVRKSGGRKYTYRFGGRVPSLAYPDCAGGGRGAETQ
Particulars: protein: recombinant; tags: N-terminal GST; dsDNA, one strand shown. A digest of the protocol:
as §1

In another assay the target is T5, ELF3 (Homo sapiens, UniProt P78545 1-371).
T5 sequence: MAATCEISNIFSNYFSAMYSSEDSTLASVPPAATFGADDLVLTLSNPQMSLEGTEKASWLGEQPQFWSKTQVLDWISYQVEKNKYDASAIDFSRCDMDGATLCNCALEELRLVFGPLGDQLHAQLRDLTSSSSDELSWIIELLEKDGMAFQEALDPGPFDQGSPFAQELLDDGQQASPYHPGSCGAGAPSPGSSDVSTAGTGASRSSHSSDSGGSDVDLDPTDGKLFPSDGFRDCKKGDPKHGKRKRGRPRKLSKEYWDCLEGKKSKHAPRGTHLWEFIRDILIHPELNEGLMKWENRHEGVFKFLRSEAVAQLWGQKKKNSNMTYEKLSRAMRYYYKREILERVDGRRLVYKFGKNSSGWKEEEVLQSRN
Particulars: protein: recombinant; tags: N-terminal GST; dsDNA, one strand shown. An outline of the steps:
as §1

Another assay concerns the target CRX (Homo sapiens, UniProt O43186 1-299). Particulars: protein: recombinant; tags: N-terminal GST; dsDNA, one strand shown. An outline of the steps: as §1
In another assay the target is ETV1 (Homo sapiens, UniProt P50549 1-477). To be noted: protein: recombinant; tags: N-terminal GST; dsDNA, one strand shown. A digest of the protocol: as §1
In a further assay the target is T6, ERF (Homo sapiens, UniProt P50548 1-548).
T6 sequence: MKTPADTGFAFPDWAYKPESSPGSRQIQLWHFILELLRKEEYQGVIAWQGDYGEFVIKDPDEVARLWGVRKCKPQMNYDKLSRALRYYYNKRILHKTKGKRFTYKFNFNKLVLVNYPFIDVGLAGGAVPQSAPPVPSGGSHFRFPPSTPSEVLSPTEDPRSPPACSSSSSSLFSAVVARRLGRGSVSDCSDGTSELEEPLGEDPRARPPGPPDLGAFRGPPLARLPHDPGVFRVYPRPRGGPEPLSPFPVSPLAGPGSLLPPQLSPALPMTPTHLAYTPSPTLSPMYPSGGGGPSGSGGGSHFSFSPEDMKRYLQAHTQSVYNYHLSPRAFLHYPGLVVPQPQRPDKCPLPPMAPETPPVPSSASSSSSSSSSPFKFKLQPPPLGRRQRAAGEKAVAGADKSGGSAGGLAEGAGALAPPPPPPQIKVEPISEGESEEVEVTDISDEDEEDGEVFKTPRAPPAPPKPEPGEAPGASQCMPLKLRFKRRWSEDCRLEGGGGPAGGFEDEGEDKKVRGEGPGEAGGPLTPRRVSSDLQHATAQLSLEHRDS
Particulars: protein: recombinant; tags: N-terminal GST; dsDNA, one strand shown. An outline of the steps: as §1

The target in a further assay is T7, ETV3L (Homo sapiens, UniProt Q6ZN32 1-361).
T7 sequence: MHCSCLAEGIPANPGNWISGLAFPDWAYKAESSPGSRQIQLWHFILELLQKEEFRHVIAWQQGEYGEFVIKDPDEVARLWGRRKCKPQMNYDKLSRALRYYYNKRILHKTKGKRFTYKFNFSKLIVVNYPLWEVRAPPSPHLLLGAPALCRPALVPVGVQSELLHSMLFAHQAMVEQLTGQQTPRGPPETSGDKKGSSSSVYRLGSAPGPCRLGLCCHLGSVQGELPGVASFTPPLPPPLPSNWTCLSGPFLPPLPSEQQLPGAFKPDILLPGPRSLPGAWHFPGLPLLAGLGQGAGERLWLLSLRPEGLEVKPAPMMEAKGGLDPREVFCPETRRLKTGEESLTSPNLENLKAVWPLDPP
Particulars: protein: recombinant; tags: N-terminal GST; dsDNA, one strand shown. An outline of the steps:
as §1

The target of another assay is T8, ETS2 (Homo sapiens, UniProt P15036 1-469).
T8 sequence: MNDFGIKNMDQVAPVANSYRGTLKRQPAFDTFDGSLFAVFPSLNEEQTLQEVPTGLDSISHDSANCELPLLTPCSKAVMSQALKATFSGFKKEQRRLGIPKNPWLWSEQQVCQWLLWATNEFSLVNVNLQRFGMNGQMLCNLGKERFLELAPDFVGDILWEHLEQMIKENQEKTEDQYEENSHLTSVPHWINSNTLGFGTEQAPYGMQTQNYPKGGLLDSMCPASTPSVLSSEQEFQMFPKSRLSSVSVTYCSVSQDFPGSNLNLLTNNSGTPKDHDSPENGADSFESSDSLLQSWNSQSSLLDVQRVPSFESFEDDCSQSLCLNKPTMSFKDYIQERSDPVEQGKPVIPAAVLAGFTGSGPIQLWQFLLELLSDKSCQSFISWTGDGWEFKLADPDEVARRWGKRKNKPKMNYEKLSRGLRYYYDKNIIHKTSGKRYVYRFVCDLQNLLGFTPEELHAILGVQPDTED
Particulars: protein: recombinant; tags: N-terminal GST; dsDNA, one strand shown. An outline of the steps:
as §1

The target of the next assay is T9, SPDEF (Homo sapiens, UniProt O95238 1-335).
T9 sequence: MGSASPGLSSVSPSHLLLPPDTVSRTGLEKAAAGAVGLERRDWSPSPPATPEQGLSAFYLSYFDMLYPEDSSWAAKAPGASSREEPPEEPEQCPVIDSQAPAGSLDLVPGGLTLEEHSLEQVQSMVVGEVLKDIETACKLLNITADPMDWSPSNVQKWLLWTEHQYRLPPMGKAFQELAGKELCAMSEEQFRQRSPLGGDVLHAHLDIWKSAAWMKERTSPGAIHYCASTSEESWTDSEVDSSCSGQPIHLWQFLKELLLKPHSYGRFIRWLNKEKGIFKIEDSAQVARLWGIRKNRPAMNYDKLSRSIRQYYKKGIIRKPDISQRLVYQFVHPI
To be noted: protein: recombinant; tags: N-terminal GST; dsDNA, one strand shown. A digest of the protocol: as §1

In a further assay the target is T10, ETV7 (Homo sapiens, UniProt Q9Y603 1-341).
T10 sequence: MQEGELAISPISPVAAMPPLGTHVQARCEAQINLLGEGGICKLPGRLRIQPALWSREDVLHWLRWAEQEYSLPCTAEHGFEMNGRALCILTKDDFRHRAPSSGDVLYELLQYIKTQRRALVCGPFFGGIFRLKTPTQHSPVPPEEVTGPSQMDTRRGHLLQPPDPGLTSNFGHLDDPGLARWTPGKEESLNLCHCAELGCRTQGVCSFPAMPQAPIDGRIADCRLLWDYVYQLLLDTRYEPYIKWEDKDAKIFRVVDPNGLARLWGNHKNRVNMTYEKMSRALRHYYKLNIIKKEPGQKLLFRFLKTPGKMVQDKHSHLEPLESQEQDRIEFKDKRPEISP
Particulars: protein: recombinant; tags: N-terminal GST; dsDNA, one strand shown. A digest of the protocol:
as §1

The target of a further assay is T11, ELF5 (Homo sapiens, UniProt Q9UKW6-2 1-255).
T11 sequence: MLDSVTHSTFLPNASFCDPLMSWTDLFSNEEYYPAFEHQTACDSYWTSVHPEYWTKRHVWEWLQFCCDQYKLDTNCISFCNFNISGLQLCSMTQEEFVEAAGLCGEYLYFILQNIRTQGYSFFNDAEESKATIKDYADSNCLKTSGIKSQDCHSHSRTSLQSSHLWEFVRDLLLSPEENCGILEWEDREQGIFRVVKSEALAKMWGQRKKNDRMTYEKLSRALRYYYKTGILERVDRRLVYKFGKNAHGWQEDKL
Particulars: protein: recombinant; tags: N-terminal GST; dsDNA, one strand shown. A digest of the protocol: as §1

For another assay, the target named is T12, ETV3 (Homo sapiens, UniProt P41162-2 1-143).
T12 sequence: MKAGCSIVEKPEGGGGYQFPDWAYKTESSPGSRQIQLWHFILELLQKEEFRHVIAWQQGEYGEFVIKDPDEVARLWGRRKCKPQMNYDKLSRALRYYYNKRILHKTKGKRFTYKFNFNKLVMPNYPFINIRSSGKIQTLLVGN
Particulars: protein: recombinant; tags: N-terminal GST; dsDNA, one strand shown. A digest of the protocol:
as §1

A further assay has as its target ETV6 (Homo sapiens, UniProt P41212 1-452). To be noted: protein: recombinant; tags: N-terminal GST; dsDNA, one strand shown. A digest of the protocol: as §1

Sequence of ETV1 (P50549 whole entry): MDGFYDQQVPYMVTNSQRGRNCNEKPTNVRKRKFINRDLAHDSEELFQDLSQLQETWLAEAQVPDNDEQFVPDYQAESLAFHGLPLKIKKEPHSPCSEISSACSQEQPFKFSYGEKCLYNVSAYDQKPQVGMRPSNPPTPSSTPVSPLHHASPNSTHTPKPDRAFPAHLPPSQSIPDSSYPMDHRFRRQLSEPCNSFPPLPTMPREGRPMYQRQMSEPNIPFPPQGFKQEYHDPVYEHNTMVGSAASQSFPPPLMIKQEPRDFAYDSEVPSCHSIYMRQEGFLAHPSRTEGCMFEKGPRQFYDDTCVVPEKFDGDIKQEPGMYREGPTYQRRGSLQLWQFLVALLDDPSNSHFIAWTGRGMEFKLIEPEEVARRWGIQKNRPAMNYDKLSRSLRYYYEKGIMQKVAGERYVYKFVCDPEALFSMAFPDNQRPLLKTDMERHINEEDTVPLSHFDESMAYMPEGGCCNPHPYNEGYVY
Sequence of HSF1 (Q00613 whole entry): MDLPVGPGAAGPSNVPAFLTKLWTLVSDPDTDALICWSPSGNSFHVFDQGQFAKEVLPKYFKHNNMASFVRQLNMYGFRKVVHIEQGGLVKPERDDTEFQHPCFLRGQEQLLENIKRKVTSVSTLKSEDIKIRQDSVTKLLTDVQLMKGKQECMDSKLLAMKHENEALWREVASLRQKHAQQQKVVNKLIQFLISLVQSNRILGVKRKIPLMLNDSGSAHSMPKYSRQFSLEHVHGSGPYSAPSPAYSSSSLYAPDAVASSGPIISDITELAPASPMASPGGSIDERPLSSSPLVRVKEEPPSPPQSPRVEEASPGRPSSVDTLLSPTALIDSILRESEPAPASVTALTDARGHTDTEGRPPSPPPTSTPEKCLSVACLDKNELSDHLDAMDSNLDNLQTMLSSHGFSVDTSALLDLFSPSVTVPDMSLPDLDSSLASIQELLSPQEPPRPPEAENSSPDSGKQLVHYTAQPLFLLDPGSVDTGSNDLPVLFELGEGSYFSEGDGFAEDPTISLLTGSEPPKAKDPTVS
Sequence of ELF4 (Q99607 whole entry): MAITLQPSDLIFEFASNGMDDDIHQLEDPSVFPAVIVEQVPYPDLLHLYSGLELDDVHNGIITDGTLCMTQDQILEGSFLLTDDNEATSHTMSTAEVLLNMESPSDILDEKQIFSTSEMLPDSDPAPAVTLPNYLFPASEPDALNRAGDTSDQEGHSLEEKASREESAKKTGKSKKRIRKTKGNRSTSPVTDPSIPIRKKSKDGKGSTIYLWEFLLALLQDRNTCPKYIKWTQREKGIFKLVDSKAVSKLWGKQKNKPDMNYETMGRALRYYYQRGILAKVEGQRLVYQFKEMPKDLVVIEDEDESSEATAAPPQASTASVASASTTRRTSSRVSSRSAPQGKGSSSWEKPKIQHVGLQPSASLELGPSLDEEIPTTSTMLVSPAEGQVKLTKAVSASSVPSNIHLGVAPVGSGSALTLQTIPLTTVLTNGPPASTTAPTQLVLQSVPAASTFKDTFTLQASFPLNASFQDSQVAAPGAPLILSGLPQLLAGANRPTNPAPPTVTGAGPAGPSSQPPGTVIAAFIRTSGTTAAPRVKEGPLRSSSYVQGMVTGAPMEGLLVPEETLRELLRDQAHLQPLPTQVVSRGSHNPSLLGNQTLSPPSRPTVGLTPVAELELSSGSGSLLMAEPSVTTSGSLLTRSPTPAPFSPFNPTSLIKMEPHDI
Sequence of ETV5 (P41161 whole entry): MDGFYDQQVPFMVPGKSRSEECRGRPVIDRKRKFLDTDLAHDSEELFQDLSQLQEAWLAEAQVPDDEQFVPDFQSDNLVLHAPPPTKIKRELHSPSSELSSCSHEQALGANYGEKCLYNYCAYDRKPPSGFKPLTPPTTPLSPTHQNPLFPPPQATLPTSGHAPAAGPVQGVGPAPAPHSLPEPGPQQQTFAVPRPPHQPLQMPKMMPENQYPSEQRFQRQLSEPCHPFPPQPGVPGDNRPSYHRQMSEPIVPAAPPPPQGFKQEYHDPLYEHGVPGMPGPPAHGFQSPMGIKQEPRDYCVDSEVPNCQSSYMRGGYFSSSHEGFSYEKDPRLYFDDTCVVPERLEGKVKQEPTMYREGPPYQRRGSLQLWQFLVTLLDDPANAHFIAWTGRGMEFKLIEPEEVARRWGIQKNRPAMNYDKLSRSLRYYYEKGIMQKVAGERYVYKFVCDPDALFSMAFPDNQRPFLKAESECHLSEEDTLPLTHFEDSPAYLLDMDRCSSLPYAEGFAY
Sequence of CRX (O43186 whole entry): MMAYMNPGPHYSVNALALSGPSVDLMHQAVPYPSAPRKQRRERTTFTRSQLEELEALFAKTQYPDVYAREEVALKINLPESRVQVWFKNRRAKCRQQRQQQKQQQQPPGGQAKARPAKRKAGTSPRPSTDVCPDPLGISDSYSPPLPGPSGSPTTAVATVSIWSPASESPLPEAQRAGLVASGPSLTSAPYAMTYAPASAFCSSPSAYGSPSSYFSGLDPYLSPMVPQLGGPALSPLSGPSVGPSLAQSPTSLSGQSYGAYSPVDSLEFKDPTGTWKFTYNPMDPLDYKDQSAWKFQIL
Sequence of ETV6 (P41212 whole entry): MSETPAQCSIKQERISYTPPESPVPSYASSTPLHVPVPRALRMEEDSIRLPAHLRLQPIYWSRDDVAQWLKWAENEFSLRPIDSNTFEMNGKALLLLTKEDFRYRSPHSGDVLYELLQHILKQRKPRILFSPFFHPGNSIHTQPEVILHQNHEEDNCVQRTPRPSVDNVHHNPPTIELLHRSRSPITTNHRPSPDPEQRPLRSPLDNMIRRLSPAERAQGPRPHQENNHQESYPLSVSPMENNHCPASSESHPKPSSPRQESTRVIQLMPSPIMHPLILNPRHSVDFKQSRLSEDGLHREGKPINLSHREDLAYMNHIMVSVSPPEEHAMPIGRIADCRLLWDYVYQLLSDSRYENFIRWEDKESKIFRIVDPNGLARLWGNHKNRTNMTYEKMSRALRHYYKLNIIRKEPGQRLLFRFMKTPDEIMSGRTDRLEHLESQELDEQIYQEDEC

For TTTACT, the binding signal was 1.41 fold enrichment (6-mer frequency, TF over GST control) with FEV; 1.44 fold enrichment (6-mer frequency, TF over GST control) with ETV5; 1.69 fold enrichment (6-mer frequency, TF over GST control) with HSF1; 1.44 fold enrichment (6-mer frequency, TF over GST control) in the assay with SPIC; 1.5 fold enrichment (6-mer frequency, TF over GST control) with ELF4; 1.66 fold enrichment (6-mer frequency, TF over GST control) with ELK4. The binding signal is 1.29 fold enrichment (6-mer frequency, TF over GST control) in the assay with ETV2; 1.65 fold enrichment (6-mer frequency, TF over GST control) in the assay with ELF3; 1.95 fold enrichment (6-mer frequency, TF over GST control) with CRX; 1.48 fold enrichment (6-mer frequency, TF over GST control) with ETV1; 1.3 fold enrichment (6-mer frequency, TF over GST control) with ERF; 1.42 fold enrichment (6-mer frequency, TF over GST control) in the assay with ETV3L. Also, the binding signal with ETS2 is 1.44 fold enrichment (6-mer frequency, TF over GST control); in the assay with SPDEF, 1.44 fold enrichment (6-mer frequency, TF over GST control); with ETV7, 1.57 fold enrichment (6-mer frequency, TF over GST control); with ELF5 it was 1.36 fold enrichment (6-mer frequency, TF over GST control); in the assay with ETV3, 1.53 fold enrichment (6-mer frequency, TF over GST control); in the assay with ETV6, 1.44 fold enrichment (6-mer frequency, TF over GST control).
